Assay [1] in a line: NCI Yeast Anticancer Drug Screen. Data for the rad50 strain (AID 155).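 Also: 0% = growth of vehicle-only cultures of the same strain.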 The following applies: S. cerevisiae rad50 strain growth inhibition; at 50.0 µM; active compounds read high. The method, boiled down:
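DNA repair mutant yeast, compound exposure, growth read-out; inhibition is taken relative to vehicle.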

A short description of assay [2]: NCI Yeast Anticancer Drug Screen. Data for the mec2-1 strain (AID 157). Particulars: S. cerevisiae mec2-1 strain, at 50.0 µM, active compounds read high. The method, boiled down: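 Test agents were screened against the mec2-1 yeast strain, with defined DNA repair or cell cycle alteration. Growth was scored as inhibition against vehicle-only controls.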
The nature of assay [3]: NCI Yeast Anticancer Drug Screen. Data for the mlh1 rad18 strain (AID 175). Particulars: S. cerevisiae mlh1 rad18 strain growth inhibition; at 50.0 µM; active compounds read high. The method, boiled down: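 In this whole-cell yeast screen, a strain with altered DNA damage repair is challenged with compound, and its growth is measured against matched vehicle-treated controls.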

Assay [4] can be described thus: NCI Yeast Anticancer Drug Screen. Data for the sgs1 mgt1 strain (AID 161).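 Also: 0% = growth of cultures given vehicle only.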 The following applies: S. cerevisiae sgs1 mgt1 strain, at 50.0 µM, active compounds read high. A digest of the protocol:
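Genetically altered yeast, compound exposure, growth inhibition relative to vehicle.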

Assay [5] in a line: NCI Yeast Anticancer Drug Screen. Data for the cln2 rad14 strain (AID 165).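 Also: 0% = growth equal to vehicle treated cultures.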 The following applies: S. cerevisiae cln2 rad14 strain, at 50.0 µM, active compounds read high. The method, boiled down:
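Growth of compound-exposed yeast (cln2 rad14 genotype) measured and expressed as inhibition relative to vehicle.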

Assay [6] is described as follows: NCI Yeast Anticancer Drug Screen. Data for the bub3 strain (AID 167). Particulars: S. cerevisiae bub3 mutant strain, at 50.0 µM, active compounds read high. A digest of the protocol: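 In this screen, a yeast mutant lacking normal mitotic checkpoint function is challenged with compound. Relative growth versus vehicle gives the inhibition value.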

The panel holds about 79,000 compounds, 15% with a hit somewhere; the sample as a whole holds those more often. Unmarked numbers belong to inactive results. Rule as the data show it: active = growth inhibition above about 70%; inactive = the rest.

As to `CCOc1ccc(Br)cc1/C=N/NS(=O)(=O)c1ccc(C)cc1`, the growth inhibition is 46.7% in assay [1], 29.1% in assay [2] and 8.35% in assay [3].

For `Cc1ccc(CNc2cc(C)ccn2)cc1`, the growth inhibition was 42.9% in assay [1], 23.9% in assay [2] and 26.9% in assay [3].

In the case of `C(=N\n1cnnc1)/c1ccc2c(c1)CCC2`, the growth inhibition in assay [1] was -21.6%; in assay [3], -20.4%.

Take `CC(=O)NCc1cc(CNC(C)=O)c(C)cc1C`: the growth inhibition in assay [1] is -17.5%; in assay [3], -23.6%.

With `O=C(CCc1ccc(O)cc1)N/N=C/c1cc(Br)ccc1O`, the growth inhibition in assay [1] was -29.6%; in assay [3], -20.6%.

Regarding `COc1ccc(C(=O)CC2CCCC(CC(=O)c3ccc(OC)cc3)N2C)cc1` (stereo not drawn), the growth inhibition was 5.4% in assay [1], -6.05% in assay [2] and 30.4% in assay [3].

For `CN(C)c1ccc(C2=C([O-])C(=C3C=CC(=[N+](C)C)C=C3)C2=O)cc1`, the growth inhibition was -10.4% in assay [1], -15.2% in assay [2] and -5.55% in assay [3].

Take `CCOc1ccc(/C=N/NS(=O)(=O)c2ccc(C)cc2)cc1`: the growth inhibition is -3.6% in assay [1] and -8.2% in assay [3].

With `Cc1ccc(NC(=S)N(C)C)cc1C`, the growth inhibition in assay [1] is -2.7%; in assay [2], -26.3%; in assay [3], 1.1%.

As for `c1ccc(-c2nc3ccc4ccccc4c3nc2-c2ccccc2)cc1`, the growth inhibition is -8.85% in assay [1], -35.2% in assay [2] and 1.85% in assay [3].

For the compound `CCCCCCCCCCCCCCCc1cc(=S)n(C)c2ccc(C)cc12`, the growth inhibition in assay [1] is 25.1%; in assay [2] it was -13.5%; in assay [3], 16.1%.

With `COC(=O)c1cc(C#N)[nH]c1-c1ccsc1`, the growth inhibition is -27.4% in assay [1]; -10.8% in assay [4]; 6.4% in assay [5]; -3.4% in assay [6]; 6.9% in assay [3].

`Cc1ccc(NC(=O)/C(Cc2cc(=O)oc3cc(O)ccc23)=N\NC(C)(C)C)cc1C`: the growth inhibition in assay [2] is -10.3%; in assay [4], -21.9%; in assay [5], -33.9%; in assay [6] it was -17.9%; in assay [3], -3.5%.

`CC(C)=CC(O)C/C(C)=C/CC/C(C)=C/CCC1(C)C(CCCO)/C(=C(/C)C=O)CCC1(C)O` (stereo not drawn): the growth inhibition in assay [2] was 4.75%; in assay [4] it was 10.2%; in assay [5] it was 16.9%; in assay [6] it was 4.6%; in assay [3] it was -52.9%.

Take `Fc1ccccc1Nc1n[nH]c(=S)s1`: the growth inhibition in assay [2] was 56.7%; in assay [3], 38.8%.

Take `O=S(=O)(O)c1cccc2cccc(Cl)c12`: the growth inhibition in assay [1] is 9.7%; in assay [3], 10.9%.

`C=C1CC2(C)CCC(OC(=O)C3(C)OC3C)C(C)(OC(C)=O)C2CC1=C(C)C` (stereo not drawn): the growth inhibition in assay [2] is -36.8%; in assay [4] it was 7.55%; in assay [5], 16.2%; in assay [6], -4.85%; in assay [3] it was -55%.

As to `COc1ccc(NC(=S)Nc2ccccn2)cc1`, the growth inhibition in assay [1] is -9.3%; in assay [3], 0.65%.

Regarding `COc1ccc(-c2cc(=O)c3c(O)cc(C)cc3o2)cc1OC`, the growth inhibition in assay [1] is -23.9%; in assay [3], -21.6%.

In the case of `CCN(CC)c1cc(C(C)(C)C)cc(C(C)(C)C)c1`, the growth inhibition in assay [2] was -21.5%; in assay [3], -11.1%.

For the compound `CCCCCCCCCC(O)CCCCC` (stereo not drawn), the growth inhibition in assay [2] is -21.2%; in assay [3], 15.3%.

As for `C[N+]12OC3CC1C1OC1C2C3` (stereo not drawn), the growth inhibition in assay [1] was -4.55%; in assay [3], 25.4%.

Consider `COc1cc(OC)cc(C(=O)Cl)c1`, for which the values for the growth inhibition in assay [2] and in assay [3] were -40% and -16.1%, respectively.

As for `CCOC(=O)NC(C)(C)CN(C(=O)OCC)C(C)(C)CO`, the growth inhibition in assay [1] was 3.5%; in assay [3], 8.05%.

`CC(O)Cn1cnc2c1c(=O)n(C)c(=O)n2C` (stereo not drawn): the growth inhibition in assay [1] was -40.1%; in assay [3] it was -30.1%.

On to `N#CCC(=O)OCCCCOC(=O)CC#N`, for which the growth inhibition in assay [2] was -22.3%; in assay [3] it was 15.4%.

`O=C=NC(c1ccccc1)(c1ccccc1)c1ccccc1`: the growth inhibition in assay [2] was -18.1%; in assay [4], 1.65%; in assay [5], 11.5%; in assay [6], -5.5%; in assay [3], 13.2%.

Regarding `c1ccc2c(c1)OCCOCCOc1ccccc1OCCOCCO2`, the growth inhibition in assay [1] is 3.15%; in assay [3] it was 15.1%.

Consider `OC(c1ccc(F)cc1)(c1cccs1)C1CC1` (stereo not drawn), for which the growth inhibition in assay [2] is -4.75%.

For the compound `Cc1ccc(/C=N/N2C(=O)c3ccccc3C2=O)cc1`, the growth inhibition in assay [2] is -43.1%; in assay [3], -37.9%.

In the case of `COc1cc2c(cc1C1COc3cc4occc4cc3C1=O)OCO2` (stereo not drawn), the growth inhibition in assay [2] was -33.8%; in assay [4] it was 4.05%; in assay [5] it was 6.8%; in assay [6], -4.45%; in assay [3], -25.6%.

As to `CC1(c2ccc3ccccc3c2)CCC(=O)O1` (stereo not drawn), the results for the growth inhibition in assay [1] and in assay [3] were -2.75% and -4.8%, respectively.

On to `Cc1ccc(S(=O)(=O)NCN2C(=O)c3ccccc3C2=O)cc1`, for which the results for the growth inhibition in assay [1] and in assay [3] were -3.75% and 1.55%, respectively.

As for `COc1ccc(CNc2ccccn2)cc1`, the growth inhibition is 10.9% in assay [1] and 40.2% in assay [3].

Turning to `Cc1ccc(CNc2cccc([N+](=O)[O-])c2)cc1`, the values for the growth inhibition in assay [1] and in assay [3] were 8.6% and 1.8%, respectively.

For the compound `COc1cc(-c2cc(=O)c3c(O)cc(C)cc3o2)cc(OC)c1OC`, the growth inhibition is -0.85% in assay [1] and -17.8% in assay [3].

Turning to `Nc1nc(N)nc(-c2ccccc2Cl)n1`, the growth inhibition in assay [2] was -10.8%; in assay [3], 32.2%.
